# From PubChem BioAssay (Tox21)
# Results filed as inconclusive are left out. A call without a number means that no potency is given here. The source made the active and inactive calls. Calls come from the whole dose curve; as a rule, active = well fitted activation curve with a large enough effect in the repeat runs; inconclusive = weak or mixed curves; inactive = flat fitted curve, though single readings scatter. Residues, ends and D or L forms follow the SMILES beside them.
# Assay: A CellTox Green Cytotoxicity Assay to monitor cytotoxicity in HEK293 cells - 24 hour (AID 1224875); note: nearly all actives have a fitted effect of over 45% in size
# Settings: CellTox Green fluorescence; series mostly up to 76.8 µM
# Description: National Center for Advancing Translational Sciences [NCATS]
# NIH Chemical Genomics Center [NCGC]
# U.S. Environmental Protection Agency [EPA]
# National Institutes of Environmental Health Sciences [NIEHS]
# National Toxicology Program [NTP]
# Cell-based models are critical for drug discovery. Determining the natural cytotoxic effects resulting from test compounds is an essential research activity. A CellTox Green Cytotoxicity Assay to monitor cytotoxicity in real time of continues cell culture during 40 hours of the compound treatment was used to screen Tox21 10K library compounds in Hek293 cells. CellTox Green Cytotoxicity Assay is a nonlytic, homogeneous, biofluorescent method to measure cytotoxicity in cell culture after experimental manipulation. The assay system uses a proprietary asymmetric cyanine dye that is excluded from viable cells but preferentially stains the dead cell's DNA. […] Viable cells produce no appreciable increases in fluorescence. Therefore, the fluorescence signal produced by the binding interaction with dead cell DNA is proportional to cytotoxicity.
# The mixture of Hek293 cell suspension and reagents were dispensed at 600cells/6 ul/well in 1536-well tissue culture treated black solid bottom plates using a Multidrop dispenser. After the assay plates were incubated at a 37 C/5% CO2 incubator for 5 hours, 23 nL of compounds dissolved in DMSO, positive and negative controls was transferred to the assay plate by a pintool work station. The plates were incubated at 37 C for 40 hours. The fluorescence intensity were measured at 0h, 8h, 16h, 24h, 32h and 40h time points using ViewLux plate reader during compound treatment.
row,SMILES,Potency
1,CC1(C)[C@@H]2CC[C@@]1(C)C(=O)C2,inactive
2,O=c1cc[nH]c(=S)[nH]1,inactive
3,O=C(O)C(=O)O,inactive
4,O=C(O)CCCCCCCC(=O)O,inactive
5,NC(=O)c1cnccn1,inactive
6,CCCCC1C(=O)N(c2ccccc2)N(c2ccccc2)C1=O,inactive
7,CC(=O)NS(=O)(=O)c1ccc(N)cc1,inactive
8,Cc1ccc(C)c(OCCCC(C)(C)C(=O)O)c1,inactive
9,CCCC(CCC)C(=O)O,inactive
10,Nc1ccn([C@H]2CC[C@@H](CO)O2)c(=O)n1,inactive
11,Oc1ccc(/C=C/c2cc(O)cc(O)c2)cc1,inactive
12,Cn1c(=O)c2[nH]cnc2n(C)c1=O,inactive
13,CC(C)[C@@H]1CC[C@@H](C)C[C@H]1O,inactive
14,NS(=O)(=O)c1cc(C(=O)O)c(NCc2ccco2)cc1Cl,inactive
15,COC(=O)[C@H](Cc1ccccc1)NC(=O)[C@@H](N)CC(=O)O (H-Asp-Phe-OMe),inactive
16,NC(N)=O,inactive
17,CC(O)CO (stereo not given),inactive
18,O=NO,inactive
19,O=C(c1ccccc1)c1ccccc1,inactive
20,O=C1NC(=O)c2ccccc21,inactive

row,SMILES,Potency
1,CC(=O)Nc1nnc(S(N)(=O)=O)s1,inactive
2,O=C(O)CCCCC(=O)O,inactive
3,O=C(O)/C=C\C(=O)O,inactive
4,CCCCC(CC)COC(=O)/C=C/c1ccc(OC)cc1 (stereo not given),inactive
5,CCCNC(=O)NS(=O)(=O)c1ccc(Cl)cc1,inactive
6,C/C=C/c1ccc(OC)cc1,inactive
7,O=C(O)c1cc(N=Nc2ccc(S(=O)(=O)Nc3ccccn3)cc2)ccc1O,inactive
8,O=C(O)c1cccc([N+](=O)[O-])c1,inactive
9,NC(=O)c1ccccc1O,inactive
10,OC(Cn1cncn1)(Cn1cncn1)c1ccc(F)cc1F,inactive
11,Cc1cn([C@H]2C[C@H](N=[N+]=[N-])[C@@H](CO)O2)c(=O)[nH]c1=O,inactive
12,O=C(O)c1[nH]n(-c2ccc(S(=O)(=O)O)cc2)c(=O)c1N=Nc1ccc(S(=O)(=O)O)cc1,inactive
13,Nc1ccc(S(=O)(=O)c2ccc(N)cc2)cc1,inactive
14,O=C(O)CS,inactive
15,Cc1ccc(S(=O)(=O)NC(=O)NN2CCCCCC2)cc1,inactive
16,O=C(O)CCC(=O)O,inactive
17,O=S(=O)(O)c1ccc2cc(O)ccc2c1,inactive
18,Cc1cc(=O)[nH]c(=S)[nH]1,inactive
19,CNC[C@H](O)c1cccc(O)c1,inactive
20,Nc1ccc(O)c(C(=O)O)c1,inactive
